Measured potencies and affinities stand elsewhere. The source made the active and inactive calls. No rule for the calls is given here.

In the assay the target is CAAX prenyl protease 2 (Homo sapiens) (UniProt Q9Y256). Description: human Rce1 protease inhibitors, dose response, biochemical, yeast membranes, quenched-peptide fluorescence, cherry-pick (AID 588849). The following applies: yeast membrane fractions expressing human Rce1, quenched-peptide fluorescence, 4 h; series mostly up to 10 µM.
Chain of CAAX prenyl protease 2 (Homo sapiens) (Q9Y256 whole entry, looked up): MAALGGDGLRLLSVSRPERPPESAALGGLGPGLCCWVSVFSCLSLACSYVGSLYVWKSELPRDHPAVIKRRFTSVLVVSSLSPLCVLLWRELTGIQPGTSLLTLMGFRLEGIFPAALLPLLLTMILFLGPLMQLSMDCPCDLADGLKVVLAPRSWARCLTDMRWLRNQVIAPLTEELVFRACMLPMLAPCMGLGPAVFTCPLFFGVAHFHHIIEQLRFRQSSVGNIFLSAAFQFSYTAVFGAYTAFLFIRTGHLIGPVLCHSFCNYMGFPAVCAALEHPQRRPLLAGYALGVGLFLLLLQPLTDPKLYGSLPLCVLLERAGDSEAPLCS
For the molecule `CCOC(=O)c1c(NC(=O)COc2ccccc2F)sc2c1CC(C)(C)NC2(C)C`, the outcome was inactive. Turning to `Cc1ccc(OCCn2c3ccccc3n3nc(C)c(=O)nc23)cc1`, the molecule was classed as inactive.

Turning to `Cc1nc2c(C)cccn2c(=O)c1NC(=O)COc1ccccc1`, the call was inactive. `c1ccc(-c2ccc(-c3cn4c(n3)CCC4)cc2)cc1`: the molecule was called inactive. With `COc1ccc(S(=O)(=O)N(CC(=O)N2CCCC2)Cc2ccccc2)cc1`, the call was inactive. The same measure for `O=C(CN1CCC(NC(=O)c2ccc(Br)cc2)CC1)NCc1cccs1`: “inactive”; for `CCCCNC(=O)C(CC)Sc1nc2sc(C(=O)OC)c(C)c2c(=O)n1N` (centres undefined): “inactive”. Turning to `COC(=O)C1CCCN1S(=O)(=O)c1ccc2ccccc2c1` (centres undefined), the molecule was called inactive.

As for `Cn1c(CN2CCOCC2)c(C#N)c2ccccc21`, the call was inactive.

`COc1ccc(-c2cc(C(F)(F)F)nc(SCC(=O)NCc3cnn(C)c3C)n2)cc1OC`: the call was inactive.

Regarding `CCC(=O)Nc1cccc(NC(=S)NC(=O)c2cccs2)c1`, the molecule was classed as inactive.

On to `Cc1c(Cl)c([N+](=O)[O-])nn1CC(=O)N1CCCc2ccccc21`, for which the molecule was classed as inactive. `O=C(c1cn(-c2ccccc2)nc1-c1cccs1)N1CCN(c2ccccc2)CC1`: the call was inactive. For the molecule `COC(=O)c1sccc1NC(=O)CSc1nnnn1-c1ccccc1C`, the molecule was called inactive. The same measure for `CCN1CCN(c2ccc(NC(=O)c3cccc(OCc4ccccc4)c3)cc2)CC1`: “inactive”. As for `CCn1nc(C)cc1C(=O)NC1CC(C)(C)Cc2c1cnn2-c1cccc(F)c1` (centres undefined), the outcome was inactive.

Consider `COc1cc2c(cc1OC)C(C)N(C(=O)c1cc3c(=O)oc4ccc(C)cc4c3s1)CC2` (centres undefined), for which the molecule was called inactive. As to `CCCNC(=O)c1c(N)n(-c2ccc(S(N)(=O)=O)cc2)c2nc3ccccc3nc12`, the molecule was called inactive. Consider `COc1ccc(CN2CCN(C(c3ccc(F)cc3)c3ccc(F)cc3)CC2)c(OC)c1OC`, for which the call was inactive. As to `COc1cccc2sc3ccc(C#CC4(O)CCCCC4)cc3c(=O)c12`, the call was inactive. Under `COCCCNC(=O)c1cc2cc3cc(OC)ccc3nc2o1` stands “inactive”.

Turning to `COc1ccc(C)cc1NC(=O)CCC(=O)Nc1ccc2nc(N3CCN(C)CC3)cc(C)c2c1`, the call was inactive.

`Cc1ccc(C2(COC(=O)C(C)C)CO2)c(OC(=O)C(C)C)c1` (centres undefined): the molecule was classed as inactive. For `COc1ccc(C)cc1NC(=O)CN1C(=O)COc2ccc(S(=O)(=O)N3CCOCC3)cc21`, the call was inactive. `CN(C)CCN(C(=O)c1ccc2ccccc2c1)c1nc2ccc(Br)cc2s1`: the outcome was inactive. For `Cc1cc(C)n(-c2nc3ccccc3c(=O)n2OCC(=O)N(C)C)n1`, the molecule was classed as inactive. As to `Cc1ccc(S(=O)(=O)CC(=O)N2CCN(c3ccccc3F)CC2)cc1`, the result was inactive. The same measure for `Cc1cc(NS(=O)(=O)c2ccccc2)c([N+](=O)[O-])cc1C`: “inactive”; for `CCOC(=O)C1CCCN(C(=O)CCn2nnnc2CN2CCOCC2)C1` (centres undefined): “inactive”.

In the case of `CCn1c(COc2cccc(C)c2)nnc1SCC(=O)NC1CCCC1`, the molecule was called inactive. Regarding `CN1CCN(C(=O)c2ccc(-c3cccs3)s2)CC1`, the call was inactive.

For the molecule `COc1ccc(C2Nc3ccccc3C(=O)N2Cc2ccccc2)cc1COc1ccccn1` (centres undefined), the outcome was inactive.

As to `CCC(COC)NC(=O)CCc1nnc(Cc2cccc(C(F)(F)F)c2)o1` (centres undefined), the molecule was called inactive. As for `Cc1cc(C)n2nc(CC(=O)NNC(=O)c3ccc(N(C)C)cc3)nc2n1`, the result was inactive. Regarding `COc1ccc(-c2c(-c3ccsc3)oc3ccc(N4CCOCC4)cc23)cn1`, the outcome was inactive. For the molecule `Cc1cccc(-c2nnc(SCc3ccc(C#N)cc3)n2Cc2ccco2)c1`, the molecule was classed as inactive.

For the molecule `O=C(Nc1cccc2ncccc12)c1cccnc1`, the call was inactive. The same measure for `COCCNc1nc(N)c([N+](=O)[O-])c(N2CCCCCC2)n1`: “inactive”; for `Cc1cccc(N2C(=O)c3cccc4c(N5CCCCC5)c([N+](=O)[O-])cc(c34)C2=O)c1C`: “inactive”.

The record behind these values is PubChem BioAssay AID588849 (Broad Institute, 2011).
